Test results reported in PubChem BioAssay (NCATS).
Records with an inconclusive call do not appear. Active and inactive are the calls of the source. Unless noted, the call rests on the fitted dose curve; in most records, active means well fitted curve in the direction sought with a large enough effect; inconclusive means small, poorly fitted or top-dose-only effect, or another doubt; inactive means no such curve, though single readings can be large; an effect the other way counts as inactive or inconclusive.

Tests used:
[1] = AP1 Signaling Pathway (AID 357; active means well fitted curve in either direction with a large enough effect, not every such curve was filed as active;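 further: ME-180 reporter cells stimulated with EGF at its EC50 level; on the % scale 0 is the no-effect control and ±100 the full control effect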); settings: ME-180 AP-1-bla reporter, EGF-induced, beta-lactamase ratio, 5 h; at 17.2 µM (top of the series) unless noted
Method in brief: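 First, ME-180 AP-1-bla cells were cultured overnight at 37 °C in low-serum Opti-MEM. Next, titrated compounds with EC50 EGF were incubated 5 hours. Finally, CCF4 was added for 2.5 hours and the 460/530 nm ratio recorded.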

[2] = target: Cytochrome P450 1A2 (Homo sapiens) (UniProt P05177); assay: p450-cyp1a2 (AID 410; calls by dose curve; further: potency means the concentration at half of the fitted maximal effect;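 on activity change, negative = inhibition: -100% = full effect of reference inhibitor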)
Sequence of Cytochrome P450 1A2 (Homo sapiens) (P05177 whole entry, looked up): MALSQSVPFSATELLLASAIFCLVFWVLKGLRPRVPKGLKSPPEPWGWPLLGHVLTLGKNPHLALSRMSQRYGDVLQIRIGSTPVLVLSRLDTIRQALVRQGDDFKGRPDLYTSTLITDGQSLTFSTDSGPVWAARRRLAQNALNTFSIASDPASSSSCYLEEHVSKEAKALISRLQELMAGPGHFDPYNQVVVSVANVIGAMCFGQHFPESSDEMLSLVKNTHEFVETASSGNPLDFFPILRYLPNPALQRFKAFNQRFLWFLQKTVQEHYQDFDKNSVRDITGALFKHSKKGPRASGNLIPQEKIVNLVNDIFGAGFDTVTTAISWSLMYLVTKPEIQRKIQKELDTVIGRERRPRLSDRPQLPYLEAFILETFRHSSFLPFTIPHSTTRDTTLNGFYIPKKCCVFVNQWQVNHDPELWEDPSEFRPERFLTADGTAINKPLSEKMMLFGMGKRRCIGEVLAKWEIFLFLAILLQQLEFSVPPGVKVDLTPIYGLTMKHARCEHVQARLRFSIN
Method in brief: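 Luminescent readout of luciferin formed from Luciferin-ME by human CYP1A2; data normalized against complete inhibition by 57 uM furafylline. Enzyme 20nM, substrate 100uM at Km, 100mM KPO4 buffer, 60 min reaction at room temperature.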

[3] = Stat Signaling Pathway (AID 446; active means well fitted curve in either direction with a large enough effect, not every such curve was filed as active;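 further: ME-180 cervical cancer cells given 40 pM IL-6 alongside compound; SIE-controlled beta-lactamase reporter measured as 460/530 nm FRET emission ratio; on the % scale 0 is the no-effect control and ±100 the full control effect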)
Method in brief: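 ME-180 SIE-bla cells; overnight plating; cpd + IL-6 40 pM, 5 h, 37 C; LiveBLAzer 2.5 h RT; 460/530 nm emission ratio. Normalized to 300 pM IL-6 and 125 nM JAK inhibitor controls.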

[4] = target: Glucocorticoid receptor (Homo sapiens) (UniProt P04150); assay: GR-EFC Redistribution (AID 451; calls by dose curve; further: potency means the concentration at half of the fitted maximal effect); settings: CHO-K1 GR-EFC translocation, beta-gal luminescence, 2 h
Sequence of Glucocorticoid receptor (Homo sapiens) (P04150 whole entry, looked up, the tested form may be a part): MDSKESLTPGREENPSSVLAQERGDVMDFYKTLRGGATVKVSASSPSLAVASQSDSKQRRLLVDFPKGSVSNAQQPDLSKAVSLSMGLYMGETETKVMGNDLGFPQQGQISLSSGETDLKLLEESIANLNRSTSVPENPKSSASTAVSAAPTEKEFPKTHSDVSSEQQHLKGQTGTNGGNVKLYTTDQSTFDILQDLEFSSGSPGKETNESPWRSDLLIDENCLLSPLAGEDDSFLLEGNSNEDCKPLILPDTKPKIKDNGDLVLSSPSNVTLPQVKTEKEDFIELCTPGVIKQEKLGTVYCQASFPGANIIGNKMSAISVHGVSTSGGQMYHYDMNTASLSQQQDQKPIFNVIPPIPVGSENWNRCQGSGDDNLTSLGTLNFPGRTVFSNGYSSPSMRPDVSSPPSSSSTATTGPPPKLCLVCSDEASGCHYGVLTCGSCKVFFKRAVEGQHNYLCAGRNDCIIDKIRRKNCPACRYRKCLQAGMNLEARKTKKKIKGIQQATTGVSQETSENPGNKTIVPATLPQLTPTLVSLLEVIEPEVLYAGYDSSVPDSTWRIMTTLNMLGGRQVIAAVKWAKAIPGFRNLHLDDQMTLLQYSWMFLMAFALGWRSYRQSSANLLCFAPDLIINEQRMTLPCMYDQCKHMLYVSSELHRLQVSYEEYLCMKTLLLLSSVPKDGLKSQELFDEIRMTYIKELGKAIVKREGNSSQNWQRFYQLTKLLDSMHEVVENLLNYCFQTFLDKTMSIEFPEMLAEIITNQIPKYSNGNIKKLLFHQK
Method in brief: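 CHO-K1 cells expressing nuclear EA and GR-ED fragments of b-gal; compounds titrated up to 46 uM final, 2 h at 37 C. GR nuclear translocation read as complemented b-gal luminescence after 1 h RT detection.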

[5] = target: Mitogen-activated protein kinase 10 (Mus musculus) (UniProt Q61831); assay: JNK3 AlphaScreen Assay (AID 530; active means well fitted curve in either direction with a large enough effect, not every such curve was filed as active;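 further: kinase came from lysate of stimulated human HepG2 cells; signal reports phosphorylation of biotinylated GST-cJun 1-79 at Ser73 with 10 µM ATP; on the % scale 0 is the no-effect control and ±100 the full control effect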)
Method in brief: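 Pre-activated (IL-1β/TNFα) JNK3 in HepG2 lysates phosphorylates biotin-GST-cJun(1-79), 10 uM ATP; anti-phospho-cJun(Ser73) AlphaScreen read at room temperature, pH 7.6 Tris buffer. Compounds pre-incubated 15 min as titrations.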

[6] = target: 3',5'-cyclic-AMP phosphodiesterase 4B (Homo sapiens) (UniProt Q07343); assay: qHTS Assay for Inhibitors of PDE-IV (AID 607; active means well fitted activation curve with a large enough effect in the main read-out, with a control signal flat, not every such curve was filed as active; further: % of control where 0% means no effect)
Sequence of 3',5'-cyclic-AMP phosphodiesterase 4B (Homo sapiens) (Q07343 whole entry, looked up): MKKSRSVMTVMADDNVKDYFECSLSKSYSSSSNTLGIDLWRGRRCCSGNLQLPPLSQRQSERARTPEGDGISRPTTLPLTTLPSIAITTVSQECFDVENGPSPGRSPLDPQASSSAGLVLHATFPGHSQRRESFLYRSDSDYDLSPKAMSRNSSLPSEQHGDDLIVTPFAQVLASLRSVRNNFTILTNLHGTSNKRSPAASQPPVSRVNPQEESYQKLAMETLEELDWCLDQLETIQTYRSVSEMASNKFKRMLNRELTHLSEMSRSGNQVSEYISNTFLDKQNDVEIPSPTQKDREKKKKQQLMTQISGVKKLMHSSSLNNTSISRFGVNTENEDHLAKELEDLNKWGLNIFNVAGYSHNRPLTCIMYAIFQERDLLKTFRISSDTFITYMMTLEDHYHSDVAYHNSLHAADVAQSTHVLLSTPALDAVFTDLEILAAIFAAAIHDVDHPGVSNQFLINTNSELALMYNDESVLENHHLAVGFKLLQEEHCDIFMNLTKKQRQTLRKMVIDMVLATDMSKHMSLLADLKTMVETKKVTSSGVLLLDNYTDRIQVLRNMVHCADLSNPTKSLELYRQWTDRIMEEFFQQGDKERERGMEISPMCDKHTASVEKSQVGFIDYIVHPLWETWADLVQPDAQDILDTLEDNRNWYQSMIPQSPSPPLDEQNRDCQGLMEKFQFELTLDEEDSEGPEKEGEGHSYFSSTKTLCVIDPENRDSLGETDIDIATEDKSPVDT
Method in brief: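 ACTOne HEK293 cells carry a modified cAMP-gated CNG channel and express endogenous PDE4; plated 1000 cells/well, compounds up to 22.9 uM final. Membrane-potential dye fluorescence (ex 535/em 590) was read; parental cells received 10 uM forskolin + 100 uM RO 20-1724.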

[7] = target: Guanine nucleotide-binding protein G(i) subunit alpha-1 (Homo sapiens) (UniProt P63096); assay: qHTS Assay for Inhibitors of RGS12 GoLoco Motif Activity (Green Fluorophore) (AID 879);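 further: 0% = labeled peptide with Gαi1 and full inhibition = labeled peptide alone without protein; negative values mean loss of peptide binding seen as reduced polarization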
Sequence of Guanine nucleotide-binding protein G(i) subunit alpha-1 (Homo sapiens) (P63096 whole entry, looked up): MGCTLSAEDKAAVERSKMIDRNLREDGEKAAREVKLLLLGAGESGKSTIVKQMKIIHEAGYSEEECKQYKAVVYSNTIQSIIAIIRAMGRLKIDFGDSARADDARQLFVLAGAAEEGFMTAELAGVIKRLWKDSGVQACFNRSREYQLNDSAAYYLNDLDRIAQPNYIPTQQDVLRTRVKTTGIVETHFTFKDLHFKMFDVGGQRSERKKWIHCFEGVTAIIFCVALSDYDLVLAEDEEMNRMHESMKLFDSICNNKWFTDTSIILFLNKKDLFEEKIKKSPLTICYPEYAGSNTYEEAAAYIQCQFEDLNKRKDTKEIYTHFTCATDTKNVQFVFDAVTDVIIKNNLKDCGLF
Method in brief: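 Fluorescence polarization assay: 50 nM Gαi1 with 10 nM FITC-labeled RGS12 GoLoco peptide in 10 mM Tris pH 7.5, 150 mM NaCl, 0.1 mM GDP, 0.05% NP40, 10 min at room temperature with compound.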

[8] = target: Cytochrome P450 2D6 (Homo sapiens) (UniProt P10635); assay: qHTS Assay for Inhibitors and Substrates of Cytochrome P450 2D6 (AID 891); further: nearly all actives have a fitted effect of over 60% in size; further: potency means the concentration at half of the fitted maximal effect
Sequence of Cytochrome P450 2D6 (Homo sapiens) (P10635 whole entry, looked up): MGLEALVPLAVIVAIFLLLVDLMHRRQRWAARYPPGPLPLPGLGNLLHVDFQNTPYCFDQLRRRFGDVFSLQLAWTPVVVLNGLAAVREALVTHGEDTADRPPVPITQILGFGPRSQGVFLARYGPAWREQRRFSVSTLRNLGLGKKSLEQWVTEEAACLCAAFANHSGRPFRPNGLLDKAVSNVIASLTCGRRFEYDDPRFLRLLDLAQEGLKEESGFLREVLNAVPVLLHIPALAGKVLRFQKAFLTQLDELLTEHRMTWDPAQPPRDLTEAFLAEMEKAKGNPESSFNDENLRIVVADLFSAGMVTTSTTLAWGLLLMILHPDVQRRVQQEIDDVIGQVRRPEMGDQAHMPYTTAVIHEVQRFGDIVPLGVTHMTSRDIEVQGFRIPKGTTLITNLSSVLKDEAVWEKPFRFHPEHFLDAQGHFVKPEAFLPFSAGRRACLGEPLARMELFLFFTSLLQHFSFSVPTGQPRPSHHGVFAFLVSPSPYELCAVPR
Method in brief: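 Human CYP2D6 (5 nM) with 30 uM Luciferin-ME EGE (at Km) in 100 mM KPO4, compound preincubated 10 min, then NADPH regeneration system for 60 min at room temperature. Luciferin read by luminescence; normalized to 1.43 uM quinidine.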

[9] = qHTS Assay for Identification of Small Molecule Antagonists for NFkB Signaling Pathway (AID 895; active means well fitted inhibition curve with a large enough effect in the signal ratio, with a control signal flat, not every such curve was filed as active; the % refers to the signal ratio; further: potency means the concentration at half of the fitted maximal effect)
Method in brief: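 ME-180 NFkB-bla cells (beta-lactamase under NFkB response element), plated overnight, treated with compound then 10 pM TNF alpha (about EC50) for 5 hrs at 37 C. LiveBLAzer FRET read at 460/530 nm emission, 405 nm excitation.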

[10] = qHTS Assay for Identification of Small Molecule Agonists for Thrombopoietin (TPO) Signaling Pathway (AID 917); further: on the % scale 0 is the no-effect control and ±100 the full control effect
Method in brief: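 We measured Glycoprotein IIb promoter–luciferase output in IL-3-starved Ba/F3 murine cells expressing the human TPO receptor after 24 hrs at 37 C with compounds and 26 pM TPO.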

[11] = target: Pyruvate kinase PKM (Homo sapiens) (UniProt P14618); assay: qHTS Assay for Activators of Human Muscle Pyruvate Kinase (AID 954; active means well fitted curve in the direction sought with a large enough effect, not every such curve was filed as active;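 further: 0% = uninhibited enzyme and -100% = no enzyme or full thiadiazolimine inhibition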)
Sequence of Pyruvate kinase PKM (Homo sapiens) (P14618 whole entry, looked up): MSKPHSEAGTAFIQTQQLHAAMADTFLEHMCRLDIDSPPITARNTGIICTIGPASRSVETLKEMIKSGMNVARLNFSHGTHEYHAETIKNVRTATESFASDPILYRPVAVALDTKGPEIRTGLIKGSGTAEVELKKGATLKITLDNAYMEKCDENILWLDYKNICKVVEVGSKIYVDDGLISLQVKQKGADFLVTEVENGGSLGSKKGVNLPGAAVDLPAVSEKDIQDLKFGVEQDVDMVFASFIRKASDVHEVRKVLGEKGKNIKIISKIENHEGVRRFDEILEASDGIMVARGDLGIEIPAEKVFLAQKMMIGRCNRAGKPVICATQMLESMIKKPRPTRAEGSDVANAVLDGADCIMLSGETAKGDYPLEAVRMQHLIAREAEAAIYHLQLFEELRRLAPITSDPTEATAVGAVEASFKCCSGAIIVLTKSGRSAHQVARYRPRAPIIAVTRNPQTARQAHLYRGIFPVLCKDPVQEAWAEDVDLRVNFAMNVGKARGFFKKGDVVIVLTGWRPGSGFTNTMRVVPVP
Method in brief: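 Luminescence from a luciferase ATP-detection/stop reagent reported PKM2 activity. Reactions contained 0.1 nM purified human enzyme, 0.5 mM PEP, 0.1 mM ADP and 7 mM MgCl2 at pH 7.2, run 1 h at RT.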

[12] = target: Alpha-galactosidase (Coffea arabica) (UniProt Q42656); assay: Counterscreen for Glucocerebrosidase Inhibitors: qHTS Assay for Coffee Bean alpha-Galactosidase at pH 4.5 (AID 957);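 further: plate controls were enzyme alone for no effect and no enzyme for full effect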
Sequence of Alpha-galactosidase (Coffea arabica) (Q42656 whole entry, looked up): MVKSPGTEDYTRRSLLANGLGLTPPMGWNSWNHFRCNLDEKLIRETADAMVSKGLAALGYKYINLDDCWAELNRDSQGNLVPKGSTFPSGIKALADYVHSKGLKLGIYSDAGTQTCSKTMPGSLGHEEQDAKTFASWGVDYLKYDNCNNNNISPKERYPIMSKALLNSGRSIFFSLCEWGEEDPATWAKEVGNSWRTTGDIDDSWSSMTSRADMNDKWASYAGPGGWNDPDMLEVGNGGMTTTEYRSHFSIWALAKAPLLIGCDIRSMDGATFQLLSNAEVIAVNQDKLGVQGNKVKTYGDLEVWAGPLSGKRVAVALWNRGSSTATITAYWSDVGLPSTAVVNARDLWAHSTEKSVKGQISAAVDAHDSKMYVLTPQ
Method in brief: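 Coffee bean alpha-galactosidase 2 nM, substrate 4-MU-alpha-Gal 80 uM, pH 4.5 citrate/Tween-20, 20 min RT. Cpd titration 0.7 nM–77 uM. Stop pH 10, fluorescence 365/440 nm; Hill-equation AC50.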

[13] = target: Alpha-galactosidase A (Homo sapiens) (UniProt P06280); assay: Counterscreen for Glucocerebrosidase Inhibitors: qHTS Assay for Human alpha-Galactosidase at pH 4.5 (AID 992); further: 0% is about no effect
Sequence of Alpha-galactosidase A (Homo sapiens) (P06280 whole entry, looked up): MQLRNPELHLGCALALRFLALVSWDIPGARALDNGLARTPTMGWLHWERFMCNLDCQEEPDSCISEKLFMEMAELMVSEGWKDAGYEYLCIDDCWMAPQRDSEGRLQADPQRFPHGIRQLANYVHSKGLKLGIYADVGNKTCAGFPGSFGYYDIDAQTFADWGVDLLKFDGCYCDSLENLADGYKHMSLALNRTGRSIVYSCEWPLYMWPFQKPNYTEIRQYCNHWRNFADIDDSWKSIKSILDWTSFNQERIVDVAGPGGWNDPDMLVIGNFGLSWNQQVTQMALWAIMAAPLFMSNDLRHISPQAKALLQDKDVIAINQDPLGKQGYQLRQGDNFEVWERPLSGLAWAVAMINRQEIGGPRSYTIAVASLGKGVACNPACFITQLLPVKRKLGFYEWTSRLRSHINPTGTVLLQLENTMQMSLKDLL
Method in brief: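 Enzyme at 2 nM final was combined with compound (0.7 nM to 77 uM) and 80 uM 4-methylumbelliferyl alpha-D-galactopyranoside in 50 mM citric acid, 0.005% Tween-20, pH 4.5. After 20 min at room temperature, fluorescence was read (Ex 365/Em 440 nm); AC50 came from Hill fits.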

[14] = target: Alpha-galactosidase (Coffea arabica) (UniProt Q42656); assay: Counterscreen for Glucocerebrosidase Inhibitors: qHTS Assay for Coffee Bean alpha-Galactosidase at pH 5.9 (AID 998);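 further: plate controls were uninhibited enzyme for no effect and no-enzyme basal signal for full effect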
Method in brief: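 Green coffee bean enzyme (2 nM) with 4-methylumbelliferyl alpha-D-galactopyranoside (80 uM) in 50 mM citric acid, 0.005% Tween-20, pH 5.9, 20 min at room temperature; compounds 0.7 nM–77 uM. Stopped at pH 10, fluorescence Ex365/Em440; Hill-fit AC50.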

[15] = target: Cytochrome P450 3A4 (Homo sapiens) (UniProt P08684); assay: qHTS Assay for Activators of Cytochrome P450 3A4 (AID 885); further: nearly all actives have a fitted effect of over 65% in size
Method in brief: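 20nM CYP3A4 + 25uM Luciferin-PPXE (=KM), 200mM KPO4; cpd 10 min RT; NADPH regen, 60 min RT; stop w/ detection buffer, 20 min; luminescence. Normalized to 57 uM ketoconazole.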

[16] = target: Muscarinic acetylcholine receptor M1 (Rattus norvegicus) (UniProt P08482); assay: qHTS Assay for Antagonists of Acetylcholine Muscarinic M1 Receptor: Kinetic Measurement of Intracellular Calcium Response (AID 943); further: nearly all actives have a fitted effect of over 75% in size; further: potency means the concentration at half of the fitted maximal effect;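 on activity change, negative = inhibition: Fluo-4 calcium signal as peak divided by basal fluorescence over 4 min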
Sequence of Muscarinic acetylcholine receptor M1 (Rattus norvegicus) (P08482 whole entry, looked up): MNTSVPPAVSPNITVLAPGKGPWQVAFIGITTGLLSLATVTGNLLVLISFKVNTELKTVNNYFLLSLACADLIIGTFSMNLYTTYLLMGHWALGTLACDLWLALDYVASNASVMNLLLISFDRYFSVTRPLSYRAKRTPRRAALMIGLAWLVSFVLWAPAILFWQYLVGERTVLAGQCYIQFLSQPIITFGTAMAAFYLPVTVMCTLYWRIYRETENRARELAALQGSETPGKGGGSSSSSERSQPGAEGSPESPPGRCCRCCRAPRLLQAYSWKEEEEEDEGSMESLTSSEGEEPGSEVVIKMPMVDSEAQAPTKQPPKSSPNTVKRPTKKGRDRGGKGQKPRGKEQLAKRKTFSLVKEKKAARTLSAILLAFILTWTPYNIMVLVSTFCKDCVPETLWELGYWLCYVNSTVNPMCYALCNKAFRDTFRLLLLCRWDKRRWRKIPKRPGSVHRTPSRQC
Method in brief: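 Rat M1-CHO cells, 2000/well, overnight → Fluo-4 no-wash dye with probenecid, 1 h 37C → compound 10 min, room temp → basal read 6 s → carbachol EC80 (100 nM) → 4 min kinetic read; peak/basal.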

[17] = NFAT Signaling Pathway (AID 444; active means well fitted curve in either direction with a large enough effect, not every such curve was filed as active); settings: Jurkat NFAT-bla M1, carbachol, beta-lactamase ratio, 5 h; at 17.2 µM (top of the series) unless noted
Method in brief: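 Jurkat cells with NFAT-driven β-lactamase reporter and co-expressed M1 receptor, stimulated with carbachol (final 1 uM, ~EC50), compound titration, 5 h at 37 °C. CCF4 loaded 1 h at RT; 460/530 nm ratio gave %activity and AC50.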

[18] = target: Glucocorticoid receptor (Homo sapiens) (UniProt P04150); assay: GR-GFP Redistribution (AID 450;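 active means compounds whose dose series gives a full or clear partial fitted curve of increased nuclear translocation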; further: potency means the concentration at half of the fitted maximal effect); settings: U2OS GR-GFP nuclear translocation, laser cytometry, 2 h
[19] = qHTS Assay for Identification of Small Molecule Antagonists for Thrombopoietin (TPO) Signaling Pathway (AID 918); settings: TPO-dependent cell signaling reporter, antagonist mode; further: potency means the concentration at half of the fitted maximal effect; nearly all actives have a fitted effect of over 60% in size
Method in brief: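 Ba/F3 (murine, hTPO-R, GPIIb-luc reporter); overnight IL-3 withdrawal; cpd + TPO 26 pM final (EC50); 24 h 37 C/5% CO2; Steadylite luminescence after 10 min RT.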

[20] = target: Pyruvate kinase PKM (Homo sapiens) (UniProt P14618); assay: qHTS Assay for Inhibitors of Human Muscle Pyruvate Kinase (AID 958)
Method in brief: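 Human PKM2 activity is measured as ATP generation, detected by luciferase-coupled luminescence. The enzyme (0.1 nM) acts on 0.5 mM PEP and 0.1 mM ADP for 1 h at ambient temperature; data are normalized to uninhibited and full-inhibition wells.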

[21] = target: Cytochrome P450 2C9 (Homo sapiens) (UniProt P11712); assay: qHTS Assay for Inhibitors and Substrates of Cytochrome P450 2C9 (AID 883); further: on the % scale 0 is the no-effect control and ±100 the full control effect; nearly all actives have a fitted effect of over 60% in size
Method in brief: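 Signal: luciferase luminescence reporting luciferin produced by CYP2C9. Conditions: 10nM enzyme, Luciferin-H 100uM at KM, 25mM KPO4, 37C, 60 min NADPH-driven reaction. Reference: 57uM sulphaphenazole as 100% inhibition.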

[22] = target: Cytochrome P450 2C19 (Homo sapiens) (UniProt P33261); assay: qHTS Assay for Inhibitors and Substrates of Cytochrome P450 2C19 (AID 899); further: on the % scale 0 is the no-effect control and ±100 the full control effect; nearly all actives have a fitted effect of over 60% in size
Method in brief: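 Signal comes from luciferase acting on luciferin released by CYP2C19-mediated hydroxylation of Luciferin-H EGE, 10uM (KM). Assay mix: 5nM enzyme, 50mM KPO4; 60 min at 37C with NADPH regeneration. Data normalized against 57uM ketoconazole.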

C[C@H](N[C@@H](C)CCc1ccccc1)[C@H](O)c1ccc(O)cc1
active: Potency [2] 7.94 µM | Potency [8] 2 µM | Potency [9] 0.0089 µM [stimulated with 10 pM TNF alpha]
inactive: activity change, negative = inhibition [1] 10.2% [at 38 µM] | outcome [3] | Potency [4] > 46 µM | outcome [5] | outcome [6] | Potency [7] | outcome [10] | outcome [11] | outcome [12] | outcome [13] | outcome [14]

C=CCN1C[C@@H](C)N([C@H](c2ccc(C(=O)N(CC)CC)cc2)c2cccc(OC)c2)C[C@H]1C
inactive: activity change, negative = inhibition [1] -9.21% [at 38 µM] | Potency [2] | Potency [4] > 46 µM | outcome [6] | Potency [7] | Potency [15] | outcome [10] | outcome [11] | outcome [12] | outcome [13] | outcome [14]
active: Potency [9] 5.01 µM | Potency [16] 14.1 µM

CC(C)OC(=O)c1c(N)n(Cc2ccco2)c2nc3ccccc3nc12
inactive: activity change, negative = inhibition [1] -15.7% | activity change, negative = inhibition [17] 17.6% | outcome [3]

CC(C)(C)NC[C@H](O)c1ccccc1Cl
inactive: activity change, negative = inhibition [1] -8.82% [at 38 µM] | Potency [2] | activity change, negative = inhibition [17] -15.3% [at 38 µM] | outcome [3] | Potency [18] > 46 µM | Potency [4] > 46 µM | outcome [6] | Potency [7] | outcome [10] | outcome [11] | outcome [12] | outcome [13] | outcome [14]

C=CCN1CCc2cccc3c2[C@@H]1Cc1ccc(O)c(O)c1-3
active: Potency [2] 3.16 µM | Potency [19] 10 µM
inactive: activity change, negative = inhibition [1] -21.9% [at 38 µM] | outcome [3] | outcome [6] | Potency [15] | Potency [16] | outcome [12] | Potency [20] | outcome [13] | outcome [14]

C=C(C)[C@@H]1CN[C@H](C(=O)O)[C@H]1CC(=O)O
inactive: activity change, negative = inhibition [1] 8.5% [at 38 µM] | Potency [2] | activity change, negative = inhibition [17] 0.349% [at 38 µM] | Potency [18] > 46 µM | Potency [4] > 46 µM | outcome [6] | Potency [21] | Potency [8] | Potency [22]
